Test systems include NCI-H23 lung; NCI-H226 lung; NCI-H322M lung; HOP-62 NSCLC; NCI-H460 lung; HOP-92 NSCLC; NCI-H522 lung; A549/ATCC NSCLC; 786-0 renal; COLO 205 colon; DU-145 prostate; K-562 leukemia; MALME-3M melanoma; MDA-MB-231 breast; RXF 393 renal; SF-268 CNS; SF-295 CNS; SF-539 CNS; UACC-257 melanoma; M14 melanoma.
What all share (assay): NCI-60 one-dose screen, 48 h (100 = growth as untreated, 0 = no growth, -100 = all killed)
Holding throughout (conditions): 10 µM unless noted

Each structure is given as a SMILES string. About 83,000 compounds went through this panel and 20% of them were active in at least one assay; those are over-represented in the sample as a whole.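 For each line, cells grew in 96-well plates with the test compound present at a single concentration for 48 hours.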 Values without a mark were called inactive. Calls of active or inactive are those of the source. How the source made its calls: active means growth percent below 10; inactive means the rest.

Take `Cc1cc(NCC(=O)Nc2ccc(-c3nc4ccccc4s3)cc2)no1`: the growth is 82.8% in the assay with NCI-H23 lung; 91% with NCI-H226 lung; 102% in the assay on NCI-H322M lung; 111% in the assay on HOP-62 NSCLC; 103% with NCI-H460 lung; 100% in the assay on HOP-92 NSCLC. For the same compound, the growth in the assay on NCI-H522 lung was 82.1%; with A549/ATCC NSCLC, 92.3%; in the assay on 786-0 renal, 102%; in the assay on COLO 205 colon, 108%; in the assay on DU-145 prostate, 95.9%; in the assay with K-562 leukemia, 83%. For the same compound, the growth in the assay on MALME-3M melanoma is 89.5%; in the assay on MDA-MB-231 breast, 108%; in the assay on RXF 393 renal it was 105%; with SF-268 CNS, 87.4%; in the assay on SF-295 CNS it was 96.4%; in the assay with SF-539 CNS, 105%. For the same compound, in the assay with UACC-257 melanoma, the growth was 99.7%.
As to `CC(=O)Nc1cccc(-n2c(=O)n(C3CC3)c(=O)c3c(Nc4ccc(I)cc4F)n(C)c(=O)c(C)c32)c1`, the growth was 17.1% in the assay on NCI-H23 lung; 49.5% in the assay on NCI-H226 lung; 10.9% in the assay with NCI-H322M lung; 19.5% with HOP-62 NSCLC; 56.1% with NCI-H460 lung; -27% (active) in the assay on HOP-92 NSCLC. For the same compound, the growth is 34.6% with NCI-H522 lung; 28.4% in the assay on A549/ATCC NSCLC; 56.2% in the assay with 786-0 renal; -12.9% (active) with COLO 205 colon; 53% in the assay with DU-145 prostate; 25.5% with K-562 leukemia. The growth with MALME-3M melanoma was -0.925% (active); with MDA-MB-231 breast, 18.6%; with RXF 393 renal, -15.2% (active); with SF-268 CNS it was 53%; with SF-295 CNS, 82.6%; in the assay on SF-539 CNS, 41.1%. The results for the growth in the assay on UACC-257 melanoma and in the assay on M14 melanoma were -21.9% (active) and 1.71% (active), respectively.
Take `CCCCOc1nc2cc(Cl)ccc2cc1/C=C/c1cc(/C=C/c2cc3ccc(Cl)cc3nc2OCCCC)n(-c2ccccc2)n1`: the growth was 83.3% in the assay with NCI-H23 lung; 75.1% in the assay on NCI-H226 lung; 92.5% in the assay with NCI-H322M lung; 32.3% in the assay on HOP-62 NSCLC; 98.3% in the assay with NCI-H460 lung; 76.8% in the assay on HOP-92 NSCLC. Besides, the growth was 61% in the assay on NCI-H522 lung; 75.4% with A549/ATCC NSCLC; 64% with 786-0 renal; 88.3% in the assay with COLO 205 colon; 101% in the assay on DU-145 prostate; 91.7% in the assay on K-562 leukemia. For the same compound, the growth was 92.8% in the assay with MALME-3M melanoma; 82.3% in the assay on MDA-MB-231 breast; 81.6% in the assay with RXF 393 renal; 74.9% in the assay with SF-268 CNS; 52.4% with SF-295 CNS; 91.9% in the assay with SF-539 CNS. Also, in the assay on UACC-257 melanoma, the growth is 67%.
For the compound `Cc1c(Cn2c(C)nc3c(C(=O)O)cc(N4CCOCC4)cc32)cccc1C(F)(F)F`, the growth with NCI-H23 lung is 105%; in the assay on NCI-H226 lung, 114%; with NCI-H322M lung, 98.8%; with HOP-62 NSCLC, 79%; with NCI-H460 lung, 102%; in the assay on HOP-92 NSCLC, 88.3%. Also, the growth is 62.9% with NCI-H522 lung; 89.7% in the assay with A549/ATCC NSCLC; 95.8% with 786-0 renal; 108% in the assay on COLO 205 colon; 108% in the assay on DU-145 prostate; 87.4% with K-562 leukemia. Further, the growth in the assay on MALME-3M melanoma was 91.8%; in the assay with MDA-MB-231 breast, 110%; with RXF 393 renal, 27.3%; with SF-268 CNS, 88.6%; in the assay on SF-295 CNS it was 75.1%; with SF-539 CNS, 113%. In addition, the growth in the assay with UACC-257 melanoma was 79%; in the assay on M14 melanoma it was 89%.
On to `Oc1ccc(C(c2ccc(O)cc2)C(Cl)(Cl)Cl)cc1`, for which the growth in the assay on NCI-H23 lung is 99.8%; in the assay with NCI-H226 lung it was 104%; with NCI-H322M lung, 98.2%; in the assay with HOP-62 NSCLC, 107%; with NCI-H460 lung, 98.2%; in the assay on HOP-92 NSCLC it was 56.1%. The growth in the assay on NCI-H522 lung is 83.2%; in the assay on A549/ATCC NSCLC it was 89.2%; with 786-0 renal, 102%; in the assay with COLO 205 colon, 104%; with DU-145 prostate, 109%; in the assay with K-562 leukemia, 79.7%. Moreover, the growth is 134% with MALME-3M melanoma; 98.2% in the assay with MDA-MB-231 breast; 101% in the assay with RXF 393 renal; 96.9% in the assay with SF-268 CNS; 96.1% with SF-295 CNS; 99.9% in the assay on SF-539 CNS. For the same compound, the growth in the assay on UACC-257 melanoma was 119%; in the assay on M14 melanoma, 105%.
Turning to `C=CC(=O)N1CCC(Oc2cc3c(Nc4ccc(Cl)c(Cl)c4F)ncnc3cc2OC)CC1`, the growth is 23.2% with NCI-H23 lung; 34.9% in the assay on NCI-H226 lung; 12.2% with NCI-H322M lung; 18.4% in the assay with HOP-62 NSCLC; 39.3% with NCI-H460 lung; -29.7% (active) with HOP-92 NSCLC. For the same compound, the growth in the assay on NCI-H522 lung was -49.3% (active); in the assay with A549/ATCC NSCLC, 15.7%; in the assay on 786-0 renal it was 23.2%; in the assay on COLO 205 colon it was 15%; in the assay with DU-145 prostate, 24.2%; in the assay with K-562 leukemia, 12.6%. The growth with MALME-3M melanoma was 60.9%; with MDA-MB-231 breast it was 17.3%; in the assay with RXF 393 renal it was -46.6% (active); in the assay on SF-268 CNS, 8.38% (active); with SF-295 CNS, 15.9%; in the assay with SF-539 CNS, -8.55% (active). For the same compound, the growth in the assay with UACC-257 melanoma is 24.4%.
Regarding `Cc1ccc(-[n+]2c3cc(N)c(C)cc3nc3cc(C)c(Nc4ccccc4)cc32)cc1`, the growth in the assay with NCI-H23 lung was -74.4% (active); in the assay on NCI-H226 lung it was -67% (active); in the assay on NCI-H322M lung, -53.1% (active); in the assay on HOP-62 NSCLC, -64.9% (active); in the assay on NCI-H460 lung, -48.2% (active); in the assay on HOP-92 NSCLC, -60.5% (active). The growth was -48.8% (active) in the assay with NCI-H522 lung; -18.9% (active) in the assay with A549/ATCC NSCLC; -93% (active) in the assay with 786-0 renal; -94.9% (active) in the assay on COLO 205 colon; -79.3% (active) in the assay with DU-145 prostate; -22.7% (active) with K-562 leukemia. The growth in the assay on MALME-3M melanoma was -58% (active); with MDA-MB-231 breast, -70% (active); in the assay on RXF 393 renal it was -98.7% (active); with SF-268 CNS, -88.6% (active); in the assay on SF-295 CNS, -39.2% (active); in the assay on SF-539 CNS, -77% (active). Moreover, the figures for the growth in the assay with UACC-257 melanoma and in the assay with M14 melanoma were -48.8% (active) and -93.3% (active), respectively.
Consider `CNC(=O)c1cc(Oc2cccc3nc(Nc4ccc(Cl)c(F)c4)ccc23)ccn1`, for which the growth in the assay on NCI-H23 lung was 62.4%; in the assay with NCI-H226 lung, 43.4%; with NCI-H322M lung it was 78.8%; with HOP-62 NSCLC, 34.8%; in the assay with NCI-H460 lung it was 60.6%; in the assay on HOP-92 NSCLC, 9.48% (active). Besides, the growth is 52.7% in the assay with NCI-H522 lung; 61.3% in the assay with A549/ATCC NSCLC; 41.7% in the assay on 786-0 renal; 84.3% with COLO 205 colon; 71.3% in the assay on DU-145 prostate; 83.8% in the assay on K-562 leukemia. In addition, the growth in the assay with MALME-3M melanoma is 1.36% (active); in the assay on MDA-MB-231 breast, 73.5%; in the assay with RXF 393 renal it was 8.19% (active); with SF-268 CNS, 55.4%; in the assay on SF-295 CNS, 51.5%; with SF-539 CNS, 41.1%. Moreover, the growth in the assay on UACC-257 melanoma is 74.5%; in the assay on M14 melanoma, 80.2%.

(Values after PubChem BioAssay (NCI).)
